In PubChem BioAssay:
Active and inactive are the calls of the source.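 Rule for the calls, unless noted: active = inhibition of the reporter signal at or above 50%; inactive = inhibition below 50%.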

Columns and labels:
[1] = inhibitors of TNFa-induced NFkB p65 translocation, primary screen, imaging, HUVEC, MLSMR starter and 10KST1 sets (AID 438;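 active = inhibition above 20% together with a positive visual image hit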;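 note: compound added about 3h40 before a 20 min TNFalpha stimulation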;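 for inhibition: signal is the nuclear over cytoplasmic p65 intensity ratio per well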); details: HUVEC TNFa-induced p65 nuclear translocation; cell count: measured here: nuclei count (cytotoxicity indicator), at 2.08 µM; inhibition: at 2 µM, stronger effect = higher value, 0% TNFa-plus-vehicle, 100% no-TNFa wells
[2] = reduction of polyQ htt aggregates in cells – imaging, exon1htt(103Q)mCFP cells, high-content imaging, primary screen (AID 483;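 active = visual image review flags a hit and inhibition of aggregation exceeds 20%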;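 note: compound exposure lasted 3 days before fixation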;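 for nuclei count: percent of the per-plate median nuclei count of sample wells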); details: exon1htt(103Q)mCFP cell line, aggregate imaging, at 2 µM; inhibition of aggregation: stronger effect = higher value; nuclei count: measured here: cell count, toxicity
[3] = endothelial E-selectin expression blockers – imaging, HUVEC, immunofluorescence, MLSMR starter and 10KST1 sets, primary screen (AID 487;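 active = visually confirmed hit in the image check and inhibition above 20%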;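 for inhibition: signal is fraction of cell area covered by stained E-selectin grains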;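 for nuclei count: 100% = median nuclei count of all wells on the same plate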); details: HUVEC TNFalpha-induced E-selectin immunofluorescence imaging, at 2 µM; inhibition: stronger effect = higher value; nuclei count: measured here: cell number, toxicity
[4] = molecular target: Voltage-gated potassium channel subunit beta-2 (Rattus norvegicus) (UniProt P62483); assay: inhibitors of rat Kvbeta2 reductase activity – biochemical, NADPH fluorescence, primary screen (AID 622;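 active = fluorescence slope higher than the sample average by over 3 SD, cut at about -0.22 in these data, passing the limit was not always enough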;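 note: slope of raw intensity against log time taken from 70 to 1610 s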); details: recombinant KvBeta, 4-cyanobenzaldehyde reduction, at 10 µM, stronger effect = higher value
[5] = molecular target: Voltage-gated potassium channel subunit beta-2 (Rattus norvegicus) (UniProt P62483); assay: enhancers of rat Kvbeta2 NADPH turnover – biochemical, NADPH fluorescence, primary screen (AID 623;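 active = NADPH fluorescence slope more negative than the mean of all samples by about 3 SD, 99.7% confidence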;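 note: fluorescence intensity change per second fitted from 20 to 320 s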); details: Recombinant KvBeta, NADPH fluorescence decrease slope, 10 min; at 10 µM; stronger effect = lower value
[6] = molecular target: Alpha-2C adrenergic receptor (Homo sapiens) (UniProt P18825); assay: compounds altering alpha2C-coupled GIRK flux – cell-based, HEK293 alpha2C/GIRK1/2, thallium flux, primary screen (AID 624;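 active = fluorescence slope after compound addition differing from the mean of all screened samples at 99.7% confidence, in either direction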;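 note: slope of fluorescence ratio to pre-addition baseline per second over 15 to 24 s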); details: thallium flux BTC fluorescence, at 10 µM, actives lie on both sides
[7] = blockers of RIG-like receptor reporter activation – cell-based, Sendai virus stimulus, luciferase, 10K MLSCN set, TLR/RLR signaling modifier project, primary screen (AID 602276;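 active = inhibition at or above 50% at 10 µM; inactive = inhibition below 50%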;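 note: firefly luciferase from ISG56 promoter only with Renilla not read in this screen; 0% = Sendai virus plus DMSO and 100% = medium plus DMSO without virus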); details: HEK293 RL24 IRF3 luciferase reporter, at 10 µM, stronger effect = higher value
[8] = TLR3 IRF3 reporter activation blockers – cell-based, poly I:C stimulus, luciferase, 10K MLSCN set, primary screen (AID 602277); details: HEK293-TLR3 RL24 IRF3 luciferase reporter, at 10 µM, stronger effect = higher value

Voltage-gated potassium channel subunit beta-2 (Rattus norvegicus), sequence (P62483 whole entry, looked up): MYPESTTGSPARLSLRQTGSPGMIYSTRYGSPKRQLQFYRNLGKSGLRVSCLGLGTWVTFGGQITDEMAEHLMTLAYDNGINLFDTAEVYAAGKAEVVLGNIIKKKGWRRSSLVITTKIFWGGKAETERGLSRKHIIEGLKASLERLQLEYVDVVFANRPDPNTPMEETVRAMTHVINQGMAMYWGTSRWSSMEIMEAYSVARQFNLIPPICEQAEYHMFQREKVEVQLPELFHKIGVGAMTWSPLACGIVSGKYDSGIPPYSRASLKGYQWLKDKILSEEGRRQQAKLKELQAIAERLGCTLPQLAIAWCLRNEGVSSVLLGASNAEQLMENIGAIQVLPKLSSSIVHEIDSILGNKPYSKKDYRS
Alpha-2C adrenergic receptor (Homo sapiens), sequence (P18825 whole entry, looked up): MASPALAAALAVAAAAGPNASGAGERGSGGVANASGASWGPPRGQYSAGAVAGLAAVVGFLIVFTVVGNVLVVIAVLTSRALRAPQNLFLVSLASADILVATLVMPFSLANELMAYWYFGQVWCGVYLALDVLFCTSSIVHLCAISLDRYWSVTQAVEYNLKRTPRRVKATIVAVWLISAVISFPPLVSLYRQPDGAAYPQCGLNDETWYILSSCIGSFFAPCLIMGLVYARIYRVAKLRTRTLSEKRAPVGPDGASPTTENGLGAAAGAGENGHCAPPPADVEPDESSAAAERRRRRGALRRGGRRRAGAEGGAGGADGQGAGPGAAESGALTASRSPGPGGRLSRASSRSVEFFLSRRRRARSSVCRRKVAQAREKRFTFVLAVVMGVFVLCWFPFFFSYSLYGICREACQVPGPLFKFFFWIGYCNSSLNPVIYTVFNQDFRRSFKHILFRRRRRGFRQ

Compound	cell count [1]	inhibition [1]	inhibition of aggregation [2]	nuclei count [2]	inhibition [3]	nuclei count [3]	fluorescence slope [4]	NADPH fluorescence slope [5]	slope [6]	inhibition [7]	inhibition [8]
Cc1sc(NC(=O)CSc2nnc(COc3ccccc3)n2C)c(C#N)c1C	602	2.2% (inactive)	15.6% (inactive)	93.8%	-77.2% (inactive)	113%	-0.335 (inactive)	5.1e-06 (inactive)	0.00494 (inactive)	-3.28% (inactive)	-13.7% (inactive)
Nn1c(SCC(=O)NC2CCCCC2)nnc1C1CC1	433	-28.7% (inactive)	7.4% (inactive)	95.6%	-36.9% (inactive)	117%	-0.466 (inactive)	4.6e-05 (inactive)	0.00622 (inactive)	4.49% (inactive)	16.1% (inactive)
c1ccc(-n2ncc3c(NCc4cccs4)ncnc32)cc1	338	-5.7% (inactive)	-6% (inactive)	94.4%	-3.7% (inactive)	118%	-0.415 (inactive)	-4.2e-05 (inactive)	0.00561 (inactive)	-19.7% (inactive)	-78.7% (inactive)
CC1(C)CC(=O)C(C(=O)CCCCC(=O)C2C(=O)CC(C)(C)CC2=O)C(=O)C1	269	3.6% (inactive)	18% (inactive)	100%	19% (inactive)	80%	-0.415 (inactive)	1.6e-05 (inactive)	0.00351 (inactive)	-6.03% (inactive)	-20.4% (inactive)
c1coc(Cn2nnnc2CN2CCN(C3CCCC3)CC2)c1	530	-15.6% (inactive)	-2.8% (inactive)	96.9%	-1.8% (inactive)	107%	-0.408 (inactive)	2.2e-05 (inactive)	0.00537 (inactive)	-7.52% (inactive)	12.8% (inactive)
Cc1ccc(Cn2nnnc2CN2CCC(O)(c3ccccc3F)CC2)cc1	784	0.2% (inactive)	12.3% (inactive)	96.1%	-57% (inactive)	122%	-0.498 (inactive)	-5.4e-05 (inactive)	0.00492 (inactive)	20.8% (inactive)	16.6% (inactive)
CCc1nnc(NC(=O)c2cc3ccccc3oc2=O)s1	597	-9.6% (inactive)	15.7% (inactive)	96.9%	-67.3% (inactive)	96.3%	-0.57 (inactive)	-2e-05 (inactive)	0.00433 (inactive)	-9.54% (inactive)	-77.5% (inactive)
CC(=O)OC1CSc2nc3ccccc3n2C1 (stereo not drawn)	393	-9.6% (inactive)	6.2% (inactive)	99.9%	25.1% (inactive)	118%	-0.302 (inactive)	-5.5e-05 (inactive)	0.00459 (inactive)	7.55% (inactive)	13% (inactive)
CCn1c2ccccc2c2cc(Nc3cc(C)nc4ncnn34)ccc21	513	8.5% (inactive)	7.5% (inactive)	3%	-104% (inactive)	65.1%	-0.527 (inactive)	7.4e-07 (inactive)	0.00558 (inactive)	68.5% (active)	87.2% (active)
Cc1ccc2cc(C(c3nnnn3CC3CCCO3)N3CCCC4(CCCCC4)C3)c(=O)[nH]c2c1 (stereo not drawn)	715	0.8% (inactive)	23.8% (inactive)	106%	-34% (inactive)	112%	-0.618 (inactive)	-3.7e-05 (inactive)	0.00614 (inactive)	10.5% (inactive)	16.9% (inactive)
CCOC(=O)N1CCC(NC(=O)CN2C(=O)CCSc3ccccc32)CC1	807	-8.5% (inactive)	5.8% (inactive)	101%	-78% (inactive)	108%	-0.515 (inactive)	-3.1e-05 (inactive)	0.00644 (inactive)	4.21% (inactive)	1.38% (inactive)
Cc1ccc(N2CCN(S(=O)(=O)N(C)C)CC2)c(C)c1	393	-2.4% (inactive)	23.9% (inactive)	75.5%	-55.1% (inactive)	107%	-0.559 (inactive)	-3.5e-06 (inactive)	0.00671 (inactive)	2.52% (inactive)	4.97% (inactive)
OCc1cn(-c2ccccc2)nc1-c1ccc2c(c1)OCCO2	438	4.2% (inactive)	-10.7% (inactive)	99.4%	-84% (inactive)	112%	-0.532 (inactive)	-4.4e-05 (inactive)	0.00702 (inactive)	-51.8% (inactive)	-135% (inactive)
O=C(Nc1ccc(CN2CCOCC2)cc1)c1cc2ccccn2n1	579	0% (inactive)	-6.8% (inactive)	99.9%	8.4% (inactive)	108%	-0.596 (inactive)	-1.7e-05 (inactive)	0.00566 (inactive)	45.9% (inactive)	12% (inactive)
CCOc1ccc(N2C(=O)CC(N3CC(C)OC(C)C3)C2=O)cc1 (stereo not drawn)	578	-14.1% (inactive)	-12% (inactive)	104%	3.9% (inactive)	128%	-0.357 (inactive)	5.9e-06 (inactive)	0.00636 (inactive)	9.5% (inactive)	25.7% (inactive)
CCOC(=O)C1(c2ccccc2)NC(c2ccc(N(C)C)cc2)C2C(=O)N(C)C(=O)C21 (stereo not drawn)	450	-4% (inactive)	3.8% (inactive)	116%	-87.1% (inactive)	93.2%	-0.31 (inactive)	-6.3e-05 (inactive)	0.00476 (inactive)	14.4% (inactive)	22.7% (inactive)
CCC(C)(C(=O)NC1CCCC1)N(C(=O)c1cnccn1)c1c(C)n(C)n(-c2ccccc2)c1=O (stereo not drawn)	568	3.8% (inactive)	7% (inactive)	91.3%	15.6% (inactive)	89.6%	-0.471 (inactive)	-0.000132 (inactive)	0.00518 (inactive)	-1.44% (inactive)	9.08% (inactive)
CCCCOn1c(C)c(C(=O)OCC)c2c3nonc3ccc21	596	-27.1% (inactive)	-30.2% (inactive)	116%	-12.4% (inactive)	101%	-0.458 (inactive)	6.8e-06 (inactive)	0.00452 (inactive)	-10.2% (inactive)	-12.6% (inactive)
CS(=O)(=O)N1CCN(c2ccccc2NC(=O)c2cccs2)CC1	629	0.5% (inactive)	-6.7% (inactive)	105%	-0.6% (inactive)	89.5%	-0.501 (inactive)	1.2e-05 (inactive)	0.00365 (inactive)	11.6% (inactive)	18.8% (inactive)
c1ccc(-n2c(Sc3cnccn3)nnc2-c2cccs2)cc1	362	-24.6% (inactive)	2.4% (inactive)	100%	-37.1% (inactive)	149%	-0.612 (inactive)	-1.5e-05 (inactive)	0.00525 (inactive)	-2.69% (inactive)	12.5% (inactive)
O=C(C1CCN(c2nnnn2-c2ccccc2)CC1)N1CCN(c2ccccc2)CC1	618	-33.7% (inactive)	-1.1% (inactive)	98.3%	-35.9% (inactive)	112%	-0.602 (inactive)	-5.4e-05 (inactive)	0.00667 (inactive)	8.57% (inactive)	22.4% (inactive)
Cn1c(=O)c2c(nc(CN3CCOCC3)n2CC(O)CO)n(C)c1=O (stereo not drawn)	474	44.4% (active)	19.2% (inactive)	103%	10.6% (inactive)	110%	-0.427 (inactive)	-2.2e-05 (inactive)	0.00587 (inactive)	14.2% (inactive)	23.9% (inactive)
O=C(CN(C1CCCCC1)S(=O)(=O)c1ccccc1)NCc1cccnc1	671	2% (inactive)	-28.8% (inactive)	110%	-75.7% (inactive)	119%	-0.308 (inactive)	-3e-05 (inactive)	0.00649 (inactive)	5.99% (inactive)	13.7% (inactive)
Cc1nn(-c2ccccc2)c(C)c1/C=N/O	739	-3.9% (inactive)	-3.1% (inactive)	93.7%	25% (inactive)	94.2%	-0.446 (inactive)	2.9e-05 (inactive)	0.00603 (inactive)	-8.9% (inactive)	-14.8% (inactive)
CCOC(=O)c1ccc(S(=O)(=O)NC2CCCCCCC2)n1C	583	-1% (inactive)	3% (inactive)	95.7%	-42.2% (inactive)	123%	-0.614 (inactive)	5e-06 (inactive)	0.00591 (inactive)	17.3% (inactive)	23.7% (inactive)
O=C(CNc1ccc(Oc2ccccc2)cc1)N1CCOCC1	622	-26.3% (inactive)	2.1% (inactive)	103%	-25.6% (inactive)	97.4%	-0.541 (inactive)	-0.000138 (inactive)	0.00652 (inactive)	18.1% (inactive)	3.08% (inactive)
COc1ccc(N2CCN(Cc3nc4ccccc4c(=O)[nH]3)CC2)cc1	683	-4.7% (inactive)	-13.4% (inactive)	119%	-72.3% (inactive)	112%	-0.607 (inactive)	-3.1e-07 (inactive)	0.00376 (inactive)	10.6% (inactive)	-9.48% (inactive)
O=C(CSc1nnc(CNC(=O)c2cccs2)o1)NCCc1ccccc1	644	-2.2% (inactive)	-14.6% (inactive)	82.7%	-25.7% (inactive)	115%	-0.375 (inactive)	-4.4e-05 (inactive)	0.00483 (inactive)	18.5% (inactive)	16.6% (inactive)
